# Experimental data reported in publication PMC7862700, “An all-to-all approach to the identification of sequence-specific readers for epigenetic DNA modifications on cytosine”.
# Experiments:
# Assay in all cases: DAPPL (digital affinity profiling via proximity ligation, sequencing); 10 mM Tris-HCl pH 7.5, 50 mM NaCl, 1 mM DTT, 4% glycerol, room temperature, 30 min; GST-TFs on glutathione beads, 16-mer random dsDNA library, 0.1% formaldehyde crosslink after washing; high values mean tight binding
# Details in all cases: protein: recombinant; tags: N-terminal GST; dsDNA, one strand shown
# ELK1 = biological target: T1, ELK1 (Homo sapiens, UniProt P19419 1-428)
# T1 sequence: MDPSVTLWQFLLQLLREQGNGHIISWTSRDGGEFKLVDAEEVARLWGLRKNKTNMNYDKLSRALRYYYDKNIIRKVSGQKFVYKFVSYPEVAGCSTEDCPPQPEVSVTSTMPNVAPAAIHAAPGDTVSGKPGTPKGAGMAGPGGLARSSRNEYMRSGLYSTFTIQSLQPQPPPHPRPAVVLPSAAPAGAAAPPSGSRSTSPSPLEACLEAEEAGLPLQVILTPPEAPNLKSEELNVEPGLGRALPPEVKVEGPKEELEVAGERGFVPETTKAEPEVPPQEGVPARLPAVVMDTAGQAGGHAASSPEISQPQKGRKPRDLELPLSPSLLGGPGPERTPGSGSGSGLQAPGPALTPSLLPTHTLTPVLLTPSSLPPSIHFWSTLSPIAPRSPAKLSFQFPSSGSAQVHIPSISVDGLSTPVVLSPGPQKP
# Outline: (§1)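 Sequencing on an Illumina NextSeq500 followed washing, crosslinking with 0.1% formaldehyde, proximity ligation (BsaI/T4 ligase, 1 h, 37 °C) and PCR amplification of pools that had been incubated for 30 min at room temperature with 200 nmole of a random double-stranded 16-mer DNA library in Tris/NaCl/DTT/glycerol buffer. Each pool held DNA-barcoded human transcription factors, expressed in yeast as GST fusions and captured on glutathione beads, plus a tag-only sample. Binding signal is a hexamer's read frequency for a factor divided by its frequency in the tag-only sample.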
# GABPA = biological target: T2, GABPA (Homo sapiens, UniProt Q06546 1-454)
# T2 sequence: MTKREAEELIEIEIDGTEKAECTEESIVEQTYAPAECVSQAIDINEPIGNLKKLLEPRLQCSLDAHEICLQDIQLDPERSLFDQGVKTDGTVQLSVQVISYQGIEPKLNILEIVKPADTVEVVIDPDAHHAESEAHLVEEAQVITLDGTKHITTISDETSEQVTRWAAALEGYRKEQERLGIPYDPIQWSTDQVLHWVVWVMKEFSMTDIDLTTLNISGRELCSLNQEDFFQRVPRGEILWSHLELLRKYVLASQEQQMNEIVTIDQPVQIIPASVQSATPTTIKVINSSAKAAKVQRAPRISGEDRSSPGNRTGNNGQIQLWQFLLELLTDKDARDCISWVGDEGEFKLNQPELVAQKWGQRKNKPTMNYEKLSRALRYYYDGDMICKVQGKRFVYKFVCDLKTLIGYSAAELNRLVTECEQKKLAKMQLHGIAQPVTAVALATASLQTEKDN
# Outline: as §1
# ERG = biological target: T3, ERG (Homo sapiens, UniProt P11308 1-479)
# T3 sequence: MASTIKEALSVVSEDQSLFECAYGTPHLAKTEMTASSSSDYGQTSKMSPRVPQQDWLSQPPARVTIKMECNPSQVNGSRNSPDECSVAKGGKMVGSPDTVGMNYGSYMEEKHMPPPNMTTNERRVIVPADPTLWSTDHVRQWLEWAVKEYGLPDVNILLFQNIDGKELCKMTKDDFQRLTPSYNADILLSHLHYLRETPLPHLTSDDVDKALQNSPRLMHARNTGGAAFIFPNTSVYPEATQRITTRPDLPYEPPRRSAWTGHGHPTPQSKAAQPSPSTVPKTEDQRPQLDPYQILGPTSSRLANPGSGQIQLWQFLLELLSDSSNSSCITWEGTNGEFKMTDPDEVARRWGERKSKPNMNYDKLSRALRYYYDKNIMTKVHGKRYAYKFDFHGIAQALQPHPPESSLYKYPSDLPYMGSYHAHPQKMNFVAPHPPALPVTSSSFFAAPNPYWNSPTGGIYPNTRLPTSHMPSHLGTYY
# Outline: as §1
# ELF1 = ELF1 (Homo sapiens, UniProt P32519 1-619)
# Outline: as §1
# EHF = biological target: T4, EHF (Homo sapiens, UniProt Q9NZC4 1-300)
# T4 sequence: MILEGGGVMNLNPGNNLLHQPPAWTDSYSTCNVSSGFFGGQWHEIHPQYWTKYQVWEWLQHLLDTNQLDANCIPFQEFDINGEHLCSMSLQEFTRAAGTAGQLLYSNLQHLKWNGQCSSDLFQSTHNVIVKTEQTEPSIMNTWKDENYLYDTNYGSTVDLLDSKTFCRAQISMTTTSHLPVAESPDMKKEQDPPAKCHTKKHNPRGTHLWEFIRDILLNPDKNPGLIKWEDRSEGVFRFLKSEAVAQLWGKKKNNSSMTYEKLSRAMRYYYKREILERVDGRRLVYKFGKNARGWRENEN
# Outline: as §1
# FEV = biological target: T5, FEV (Homo sapiens, UniProt Q99581 1-238)
# T5 sequence: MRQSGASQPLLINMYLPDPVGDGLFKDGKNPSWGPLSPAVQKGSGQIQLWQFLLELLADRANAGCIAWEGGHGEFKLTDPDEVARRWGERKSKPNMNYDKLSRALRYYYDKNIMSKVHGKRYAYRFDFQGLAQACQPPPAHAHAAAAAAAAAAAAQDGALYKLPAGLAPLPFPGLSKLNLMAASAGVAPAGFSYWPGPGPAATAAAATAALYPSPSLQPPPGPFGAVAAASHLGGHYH
# Outline: as §1
# ETV5 = ETV5 (Homo sapiens, UniProt P41161 1-510)
# Outline: as §1
# ELF4 = ELF4 (Homo sapiens, UniProt Q99607 1-663)
# Outline: as §1
# ELK4 = biological target: T6, ELK4 (Homo sapiens, UniProt P28324-2 1-405)
# T6 sequence: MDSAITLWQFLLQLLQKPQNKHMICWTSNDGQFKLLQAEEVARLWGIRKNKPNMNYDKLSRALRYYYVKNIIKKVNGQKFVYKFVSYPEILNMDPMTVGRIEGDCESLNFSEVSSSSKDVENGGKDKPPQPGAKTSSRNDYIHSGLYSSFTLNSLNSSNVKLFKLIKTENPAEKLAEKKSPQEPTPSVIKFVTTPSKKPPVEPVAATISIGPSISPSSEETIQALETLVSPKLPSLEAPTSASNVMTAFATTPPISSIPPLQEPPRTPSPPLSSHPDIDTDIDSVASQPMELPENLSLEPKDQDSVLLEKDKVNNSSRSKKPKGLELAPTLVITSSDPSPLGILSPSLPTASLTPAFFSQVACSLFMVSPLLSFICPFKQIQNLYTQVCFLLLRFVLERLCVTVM
# Outline: as §1
# ELF1, sequence (P32519 whole entry): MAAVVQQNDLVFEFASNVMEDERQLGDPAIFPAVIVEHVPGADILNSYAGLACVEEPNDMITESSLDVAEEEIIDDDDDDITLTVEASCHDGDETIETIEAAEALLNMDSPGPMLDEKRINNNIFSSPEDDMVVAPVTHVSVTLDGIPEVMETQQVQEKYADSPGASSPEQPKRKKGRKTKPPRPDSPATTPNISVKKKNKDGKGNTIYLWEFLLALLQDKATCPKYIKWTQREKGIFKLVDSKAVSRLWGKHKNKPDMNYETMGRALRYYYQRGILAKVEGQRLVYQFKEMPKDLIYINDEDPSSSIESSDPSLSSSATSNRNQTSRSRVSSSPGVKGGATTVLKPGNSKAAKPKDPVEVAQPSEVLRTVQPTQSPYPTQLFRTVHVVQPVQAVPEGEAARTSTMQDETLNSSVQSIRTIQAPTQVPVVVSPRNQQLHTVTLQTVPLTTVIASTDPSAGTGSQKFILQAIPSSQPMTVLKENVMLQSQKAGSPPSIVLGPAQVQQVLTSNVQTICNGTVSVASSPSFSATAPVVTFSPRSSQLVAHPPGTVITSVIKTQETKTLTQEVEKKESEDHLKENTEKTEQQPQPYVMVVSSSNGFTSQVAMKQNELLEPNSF
# ETV5, sequence (P41161 whole entry): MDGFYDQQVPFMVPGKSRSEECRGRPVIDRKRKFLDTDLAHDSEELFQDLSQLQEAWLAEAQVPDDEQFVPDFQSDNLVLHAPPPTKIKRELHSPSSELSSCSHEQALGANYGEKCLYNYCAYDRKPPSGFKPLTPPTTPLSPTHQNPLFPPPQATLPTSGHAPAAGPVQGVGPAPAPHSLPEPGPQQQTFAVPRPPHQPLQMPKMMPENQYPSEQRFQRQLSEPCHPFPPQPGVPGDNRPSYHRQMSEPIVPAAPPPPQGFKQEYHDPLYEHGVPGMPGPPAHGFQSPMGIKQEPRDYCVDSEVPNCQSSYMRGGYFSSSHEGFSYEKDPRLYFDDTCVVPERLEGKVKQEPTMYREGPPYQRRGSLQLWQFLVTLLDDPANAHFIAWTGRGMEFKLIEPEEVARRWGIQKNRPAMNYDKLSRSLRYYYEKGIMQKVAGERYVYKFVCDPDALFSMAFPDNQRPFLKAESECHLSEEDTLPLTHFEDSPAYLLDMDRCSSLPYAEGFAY
# ELF4, sequence (Q99607 whole entry): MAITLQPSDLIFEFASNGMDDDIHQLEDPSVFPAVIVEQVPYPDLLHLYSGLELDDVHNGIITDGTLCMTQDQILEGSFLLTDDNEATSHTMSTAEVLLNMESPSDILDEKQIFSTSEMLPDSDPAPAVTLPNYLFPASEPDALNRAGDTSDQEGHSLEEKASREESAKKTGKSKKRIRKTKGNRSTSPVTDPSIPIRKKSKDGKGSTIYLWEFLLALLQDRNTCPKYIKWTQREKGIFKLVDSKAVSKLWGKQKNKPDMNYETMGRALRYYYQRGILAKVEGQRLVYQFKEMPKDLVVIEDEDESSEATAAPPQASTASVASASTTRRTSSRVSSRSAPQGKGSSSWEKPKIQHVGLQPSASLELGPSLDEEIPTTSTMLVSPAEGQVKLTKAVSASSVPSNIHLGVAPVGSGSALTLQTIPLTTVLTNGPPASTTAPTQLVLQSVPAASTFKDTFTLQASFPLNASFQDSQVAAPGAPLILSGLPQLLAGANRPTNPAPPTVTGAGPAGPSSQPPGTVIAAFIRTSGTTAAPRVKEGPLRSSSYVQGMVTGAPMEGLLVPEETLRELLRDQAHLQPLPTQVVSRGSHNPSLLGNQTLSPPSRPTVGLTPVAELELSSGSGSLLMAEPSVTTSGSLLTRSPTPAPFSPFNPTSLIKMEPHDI
sequence,measurement,setting,value
TCATGT,binding signal,ELK1,"1.17 fold enrichment (6-mer frequency, TF over GST control)"
same,binding signal,GABPA,"1.11 fold enrichment (6-mer frequency, TF over GST control)"
same,binding signal,ERG,"1.1 fold enrichment (6-mer frequency, TF over GST control)"
same,binding signal,ELF1,"1.15 fold enrichment (6-mer frequency, TF over GST control)"
same,binding signal,EHF,"1.02 fold enrichment (6-mer frequency, TF over GST control)"
same,binding signal,FEV,"1.05 fold enrichment (6-mer frequency, TF over GST control)"
same,binding signal,ETV5,"1.16 fold enrichment (6-mer frequency, TF over GST control)"
same,binding signal,ELF4,"1.1 fold enrichment (6-mer frequency, TF over GST control)"
same,binding signal,ELK4,"1.08 fold enrichment (6-mer frequency, TF over GST control)"
